Results published in PubChem BioAssay (NCATS).
Results filed as inconclusive are left out. Active and inactive are the calls of the source. Unless noted, calls follow the shape of the dose curve; as a rule, active = well fitted curve in the direction sought with a large enough effect; inconclusive = small, poorly fitted or top-dose-only effect, or another doubt; inactive = no such curve, though single readings can be large; an effect the other way counts as inactive or inconclusive.

What was measured:
[1] = target: T1, Tyrosine-protein phosphatase non-receptor type substrate 1 (Homo sapiens) + Leukocyte surface antigen CD47 (Homo sapiens) (UniProt P78324+Q08722); test: CD47-SIRPalpha protein protein interaction - LANCE assay qHTS validation (AID 1347057; active = well fitted curve in the direction sought with a large enough effect in the signal ratio, with a control signal flat, not every such curve was filed as active; the % refers to the signal ratio; also: series mostly up to about 38 µM)
T1 sequence (P78324 whole entry, looked up): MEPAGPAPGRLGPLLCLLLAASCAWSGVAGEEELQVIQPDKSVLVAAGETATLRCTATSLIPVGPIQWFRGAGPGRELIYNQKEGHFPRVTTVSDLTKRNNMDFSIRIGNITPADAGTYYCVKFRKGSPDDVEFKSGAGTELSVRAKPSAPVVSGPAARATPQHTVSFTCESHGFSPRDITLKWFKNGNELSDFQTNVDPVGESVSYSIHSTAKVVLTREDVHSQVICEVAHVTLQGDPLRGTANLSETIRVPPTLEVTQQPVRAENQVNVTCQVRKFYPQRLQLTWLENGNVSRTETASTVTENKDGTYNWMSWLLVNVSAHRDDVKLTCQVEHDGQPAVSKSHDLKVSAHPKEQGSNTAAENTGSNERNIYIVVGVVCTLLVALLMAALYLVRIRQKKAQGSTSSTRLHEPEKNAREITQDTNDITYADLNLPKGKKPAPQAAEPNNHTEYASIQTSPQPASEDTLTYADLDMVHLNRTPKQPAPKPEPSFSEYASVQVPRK
T1 sequence (Q08722 whole entry, looked up): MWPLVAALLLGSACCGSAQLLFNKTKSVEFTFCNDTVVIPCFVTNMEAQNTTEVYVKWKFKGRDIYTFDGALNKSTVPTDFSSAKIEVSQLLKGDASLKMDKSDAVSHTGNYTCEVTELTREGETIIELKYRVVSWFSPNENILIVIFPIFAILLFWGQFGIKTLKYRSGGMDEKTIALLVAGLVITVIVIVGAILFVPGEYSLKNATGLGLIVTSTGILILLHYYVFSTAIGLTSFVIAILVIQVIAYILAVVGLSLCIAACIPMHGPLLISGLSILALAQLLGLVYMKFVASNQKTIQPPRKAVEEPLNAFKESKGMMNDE
In short: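 First, His-tagged CD47 and Eu-labelled anti-His antibody met the compound for 30 min; next, site-specifically biotinylated SIRPalpha was added for 30 min; finally streptavidin-APC was added before reading the TR-FRET ratio.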

[2] = target: T1, Tyrosine-protein phosphatase non-receptor type substrate 1 (Homo sapiens) + Leukocyte surface antigen CD47 (Homo sapiens); test: CD47-SIRPalpha protein protein interaction - HTRF assay qHTS validation (AID 1347058; active = well fitted curve in the direction sought with a large enough effect in the signal ratio, not every such curve was filed as active; the % refers to the signal ratio;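 also: recombinant soluble extracellular CD47 with His tag and biotinylated SIRPalpha domains; series mostly up to about 38 µM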)
In short: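 TR-FRET read (Ch1/Ch2 ratio) of soluble extracellular CD47 and Avi-biotinylated SIRPalpha domains in PBS pH 7.4 with 0.05% IGEPAL; 7-point compound titration. Sequential 30 min room-temperature steps; non-biotinylated SIRPalpha as control inhibitor.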

[3] = target: T1, Tyrosine-protein phosphatase non-receptor type substrate 1 (Homo sapiens) + Leukocyte surface antigen CD47 (Homo sapiens); test: CD47-SIRPalpha protein protein interaction - Alpha assay qHTS validation (AID 1347059);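 also: bead proximity luminescence from CD47 binding SIRPalpha after compound preincubation with SIRPalpha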
In short: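 Binding is measured by AlphaScreen proximity: Ni-NTA acceptor beads capture His-CD47, streptavidin donor beads capture biotin-SIRPalpha. Each of three additions (SIRPalpha with compound, CD47, beads) incubates 30 min at room temperature protected from light.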

[4] = target: Parathyroid hormone/parathyroid hormone-related peptide receptor (Homo sapiens) (UniProt Q03431); test: qHTS for PTHR1 Agonists: Optimization Screen against the NCGC LOPAC library (AID 1347079);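 also: GloSensor cAMP luminescence in HEK-293 GP2 cells expressing human PTHR1 with IBMX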
Parathyroid hormone/parathyroid hormone-related peptide receptor (Homo sapiens), sequence (Q03431 whole entry, looked up): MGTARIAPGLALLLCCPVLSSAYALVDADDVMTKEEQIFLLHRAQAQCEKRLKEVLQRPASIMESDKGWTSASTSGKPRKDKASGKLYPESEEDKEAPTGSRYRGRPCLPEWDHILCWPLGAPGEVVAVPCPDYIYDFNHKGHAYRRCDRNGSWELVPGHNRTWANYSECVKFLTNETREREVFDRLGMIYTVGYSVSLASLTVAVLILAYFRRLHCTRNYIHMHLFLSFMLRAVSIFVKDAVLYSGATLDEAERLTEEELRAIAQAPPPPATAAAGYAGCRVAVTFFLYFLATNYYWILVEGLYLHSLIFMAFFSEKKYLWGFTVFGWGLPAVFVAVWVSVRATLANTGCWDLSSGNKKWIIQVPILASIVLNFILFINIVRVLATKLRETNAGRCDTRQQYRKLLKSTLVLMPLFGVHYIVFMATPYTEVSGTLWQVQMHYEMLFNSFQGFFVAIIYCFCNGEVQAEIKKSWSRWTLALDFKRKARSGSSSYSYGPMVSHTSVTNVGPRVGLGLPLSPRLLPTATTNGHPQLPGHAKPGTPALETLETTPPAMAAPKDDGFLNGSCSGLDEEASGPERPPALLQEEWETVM
In short: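 Compounds were tested across a qHTS titration. PTHR1-expressing GP2 cells report cAMP rises via GloSensor luminescence after 1 hr compound exposure at 37C with IBMX present.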

[5] = qHTS of pediatric cancer cell lines to identify multiple opportunities for drug repurposing: Primary screen for TC32 cells (AID 1347089); also: nearly all actives have a fitted effect of over 60% in size
In short: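 Luminescent ATP read-out (CellTiter-Glo) of metabolically active TC32 cells after 48 h exposure. Concentration-response curves came from 11-point (MIPE, 0.78 nM–46 µM) or 8-point (NPC, 0.59 nM–46 µM) primary titrations; follow-up used 11 points.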

[6] = qHTS of pediatric cancer cell lines to identify multiple opportunities for drug repurposing: Primary screen for DAOY cells (AID 1347090); also: series mostly up to about 46 µM; nearly all actives have a fitted effect of over 55% in size
In short: (§1)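 Cell viability, CellTiter-Glo luminescence; 500-1,000 cells/well, 8- or 11-point titration, 48 h compound exposure at 37 degrees C, 5% CO2. Controls: DMSO neutral, bortezomib 2.3 µM final as positive.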

[7] = qHTS of pediatric cancer cell lines to identify multiple opportunities for drug repurposing: Primary screen for SJ-GBM2 cells (AID 1347091)
In short: as §1

[8] = qHTS of pediatric cancer cell lines to identify multiple opportunities for drug repurposing: Primary screen for A673 cells (AID 1347092); also: nearly all actives have a fitted effect of over 45% in size
In short: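 Cell viability of A673 measured by CellTiter-Glo ATP luminescence after 48 hours compound exposure. Dilution series spanned 0.78 nM to 46 µM (MIPE, 11-point) or 0.59 nM to 46 µM (NPC, 8-point); bortezomib 2.3 uM positive control.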

[9] = qHTS of pediatric cancer cell lines to identify multiple opportunities for drug repurposing: Primary screen for BT-37 cells (AID 1347094); also: potency is read from the fitted curve at half-maximal effect
In short: (§2)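 Readout: CellTiter-Glo luminescence, 48 h treatment. Controls DMSO (neutral) and bortezomib 2.3 µM final (positive). Potency and efficacy taken from primary-screen concentration-response curves.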

[10] = qHTS of pediatric cancer cell lines to identify multiple opportunities for drug repurposing: Primary screen for NB-EBc1 cells (AID 1347095)
In short: as §2

[11] = qHTS of pediatric cancer cell lines to identify multiple opportunities for drug repurposing: Primary screen for U-2 OS cells (AID 1347096); also: nearly all actives have a fitted effect of over 50% in size
In short: (§3)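 Cells (500-1,000/well) rested 5 h, then received compounds for 48 h; metabolically active cells were measured by CellTiter-Glo luminescence. Final concentrations spanned up to 46 µM (MIPE, 11-point) or 0.59 nM-46 µM (NPC, 8-point) in primary screens, 11-point in follow-ups.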

[12] = qHTS of pediatric cancer cell lines to identify multiple opportunities for drug repurposing: Primary screen for Saos-2 cells (AID 1347097); also: nearly all actives have a fitted effect of over 40% in size; also: potency is read from the fitted curve at half-maximal effect
In short: as §2

[13] = qHTS of pediatric cancer cell lines to identify multiple opportunities for drug repurposing: Primary screen for SK-N-SH cells (AID 1347098); also: nearly all actives have a fitted effect of over 65% in size; also: potency is read from the fitted curve at half-maximal effect
In short: as §3

[14] = qHTS of pediatric cancer cell lines to identify multiple opportunities for drug repurposing: Primary screen for NB1643 cells (AID 1347099); also: nearly all actives have a fitted effect of over 50% in size
In short: as §2

[15] = qHTS of pediatric cancer cell lines to identify multiple opportunities for drug repurposing: Primary screen for LAN-5 cells (AID 1347100); also: potency is read from the fitted curve at half-maximal effect
In short: as §3

[16] = qHTS of pediatric cancer cell lines to identify multiple opportunities for drug repurposing: Primary screen for BT-12 cells (AID 1347101); also: nearly all actives have a fitted effect of over 25% in size
In short: as §3

[17] = qHTS of pediatric cancer cell lines to identify multiple opportunities for drug repurposing: Primary screen for OHS-50 cells (AID 1347103); also: nearly all actives have a fitted effect of over 40% in size; also: potency is read from the fitted curve at half-maximal effect
In short: as §3

[18] = qHTS of pediatric cancer cell lines to identify multiple opportunities for drug repurposing: Primary screen for RD cells (AID 1347104); also: nearly all actives have a fitted effect of over 55% in size; also: potency is read from the fitted curve at half-maximal effect
In short: as §2

[19] = qHTS of pediatric cancer cell lines to identify multiple opportunities for drug repurposing: Primary screen for SK-N-MC cells (AID 1347093); also: potency is read from the fitted curve at half-maximal effect
In short: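 Metabolically active cells were quantified by ATP-dependent luminescence (CellTiter-Glo, 15 min at room temperature) following 48 h treatment. Cells had been plated at 500-1,000 per well and settled for 5 h beforehand.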

[20] = qHTS of pediatric cancer cell lines to identify multiple opportunities for drug repurposing: Primary screen for Rh18 cells (AID 1347102); also: nearly all actives have a fitted effect of over 65% in size
In short: as §3

Measured: Potency

O=C(CCNNC(=O)c1ccncc1)NCc1ccccc1
inactive: [1] | [2] | [3] | [4] | [5] | [6] | [7] | [8] | [9] | [10] | [11] | [12] | [13] | [14] | [15] | [16] | [17] | [18]

Cc1cccc(C)c1NC(=O)C(C)N (configuration not stated)
inactive: [1] | [2] | [3] | [4] | [5] | [6] | [7] | [8] | [19] | [9] | [10] | [11] | [12] | [13] | [14] | [15] | [16] | [20] | [17] | [18]

COC(=O)[C@@H](N)Cc1ccc(O)c(O)c1
inactive: [1] | [2] | [3] | [4] | [5] | [6] | [7] | [8] | [9] | [10] | [11] | [13] | [14] | [15] | [16] | [20] | [17] | [18]

CCn1cc(C(=O)O)c(=O)c2cc3c(cc21)OCO3
inactive: [1] | [2] | [3] | [4] | [5] | [6] | [7] | [8] | [19] | [9] | [10] | [11] | [12] | [13] | [14] | [15] | [16] | [17] | [18]

CC(C)NNC(=O)c1ccncc1
inactive: [1] | [2] | [3] | [4] | [5] | [6] | [7] | [8] | [19] | [9] | [10] | [11] | [12] | [13] | [14] | [15] | [16] | [20] | [17] | [18]

Cc1ccc(=O)n(-c2ccccc2)c1
inactive: [1] | [2] | [3] | [4] | [5] | [7] | [8] | [19] | [9] | [10] | [11] | [12] | [13] | [14] | [15] | [16] | [20] | [17] | [18]

C[C@H](CS)C(=O)N1CCC[C@H]1C(=O)O
inactive: [1] | [2] | [3] | [4] | [5] | [6] | [7] | [8] | [19] | [9] | [10] | [11] | [12] | [13] | [14] | [15] | [16] | [20] | [17] | [18]

N[C@@H](COP(=O)(O)O)C(=O)O
inactive: [1] | [2] | [3] | [4] | [6] | [7] | [8] | [19] | [9] | [10] | [11] | [13] | [14] | [15] | [16] | [20] | [17] | [18]

C#CCN(C)CCCOc1ccc(Cl)cc1Cl
inactive: [1] | [2] | [3] | [4] | [5] | [7] | [8] | [19] | [9] | [10] | [11] | [13] | [14] | [15] | [16] | [20] | [18]

COC(=O)C1=C(C)NC(C)=C(C(=O)OC(C)(C)CN(C)CCC(c2ccccc2)c2ccccc2)C1c1cccc([N+](=O)[O-])c1 (configuration not stated)
inactive: [1] | [2] | [3] | [4] | [7]
active: [19] 13.3 µM | [15] 18.8 µM | [17] 12.3 µM

CCc1cccc(N(C)C(N)=Nc2cccc3ccccc23)c1
active: [12] 18.8 µM | [17] 15.5 µM
inactive: [1] | [2] | [3] | [4] | [7] | [10] | [14] | [15]

COc1ccc(CN(CCN(C)C)c2ccccn2)cc1
inactive: [1] | [2] | [3] | [4] | [6] | [7] | [8] | [19] | [9] | [10] | [11] | [12] | [13] | [14] | [15] | [16] | [20] | [17] | [18]

O=C(O)CCCCCCCC(=O)O
inactive: [1] | [2] | [3] | [4] | [6] | [7] | [8] | [19] | [9] | [10] | [11] | [12] | [13] | [14] | [15] | [16] | [17] | [18]

CCCCNC(=O)NS(=O)(=O)c1ccc(C)cc1
inactive: [1] | [2] | [3] | [4] | [5] | [7] | [8] | [9] | [10] | [11] | [12] | [13] | [14] | [15] | [16] | [20] | [17] | [18]

CCCC(C(=O)OCCN(CC)CC)(c1ccccc1)c1ccccc1
active: [9] 30.9 µM | [12] 26.6 µM | [13] 19.4 µM | [17] 30.9 µM | [18] 29.9 µM
inactive: [1] | [2] | [3] | [4] | [15]
